An excerpt weighted towards active compounds, which were near 1.4% of everything screened.
Furin inhibitor = human furin inhibitors, primary screen, biochemical, fluorescence intensity; purified furin, fluorogenic substrate cleavage; inhibition, % at 20 µM or 30 µM; actives 0.061% (n = 220,000); in the data active means inhibition above about 25%
HSV replic up = enhancers of HSV replication in host cells, fold increase, host cell viability; HSV replication augmentation in cells; maximum fold increase; actives 0.005% (n = 220,000); AID 1956, 2009; in the data active means maximum fold increase above about 1.5; inconclusive means no clear call, values can overlap the other calls; tested in PC3 cells
EP2 antag = human EP2 receptor antagonists, primary screen, TR-FRET cAMP, C6 glioma cells. C6 glioma cells expressing human EP2; cells stimulated with saturating PGE2. inhibition, % at 25 µM. actives 0.52% (n = 260,000);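 active means percent inhibition above 40 after rounding to a whole number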;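 further: rat C6 glioma host cells with rolipram phosphodiesterase inhibitor present; the protocol text gives 20 µM as final concentration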
Target sequence (P43116 whole entry, looked up): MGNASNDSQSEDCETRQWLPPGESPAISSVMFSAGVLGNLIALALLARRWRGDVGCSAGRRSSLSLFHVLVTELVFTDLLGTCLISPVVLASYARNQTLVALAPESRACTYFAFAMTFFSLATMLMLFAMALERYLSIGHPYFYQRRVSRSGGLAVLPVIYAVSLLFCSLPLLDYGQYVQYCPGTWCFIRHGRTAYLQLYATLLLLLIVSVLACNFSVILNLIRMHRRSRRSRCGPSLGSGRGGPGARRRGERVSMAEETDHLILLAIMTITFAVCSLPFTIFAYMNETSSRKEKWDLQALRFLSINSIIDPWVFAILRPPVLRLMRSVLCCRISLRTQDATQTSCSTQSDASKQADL
Pf gamet viab = late stage P. falciparum gametocyte viability inhibitors, primary screen, ATP luminescence, HTS | AID 743093, 2013 | actives 0.065% (n = 150,000) | inhibition, % at 10.9 µM | P. falciparum stage V gametocytes, 24 h;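 active means inhibition above the mean plus 3 SD of compounds within the control limits, set per campaign, cut at about 38% in these data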;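 further: 0% = DMSO wells and 100% = medium only without gametocytes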
EP2 mod = EP2 receptor modulators, cAMP readout, primary screen, cell-based, HTRF cAMP, PGE2 stimulation | induction, % at 25 µM | actives 0.83% (n = 260,000) | Prostaglandin E2 receptor EP2 subtype (Homo sapiens), P43116 | EP2-expressing cells, cAMP HTRF FRET, PGE2 co-stimulation | AID 940, 2007;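 active means compounds whose cAMP rise, as percent of the full-agonist control response, exceeds 60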;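 further: rat C6 glioma line stably carrying human EP2 under a CMV promoter; the protocol text gives 20 µM as final concentration; 100% = response of wells given 1 µM PGE2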
EP2 cAMP induct = cAMP induction in EP2, EP4, beta2-AR and parental cells, confirmation, counter-screen for EP2 modulator project, cell-based, five parallel assays, C6 glioma, HEK293; actives 47% (n = 1,300); shares compounds with EP2 mod; cAMP HTRF induction; plus low (about EC15) PGE2 agonist; calls only at 20 µM (by protocol);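 active means cAMP induction above 50% in the main assay while under 30% in all four parallel counter assays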;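 further: rat C6 glioma cells stably expressing human EP2 receptor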
Active calls of the source: *; i = inactive; u = inconclusive; x = no result shown; + = active, no number.

SMILES	Furin inhibitor	HSV replic up	EP2 antag	Pf gamet viab	EP2 mod	EP2 cAMP induct
CCCc1nc(N2CCOCC2)c(C#N)c2c1CCCC2	-16	i	11	x	42	x
CCOC(=O)C1(Cc2ccc(OC)cc2)CCN(C(=O)CCN2CCCC2=O)CC1	-18	i	2	-30	19	x
Cc1nc2ccccc2cc1C(=O)O	-22	i	11	-18	27	x
Nc1cc(Cl)ccc1Oc1ccc(Cl)cc1	-7	i	0	0	66*	i
O=[N+]([O-])c1ccc(-c2nnc(-c3ccccc3)c(NCCCO)n2)cc1	6	i	6	x	13	x
CC(C)CCn1c(O)c(N=NC(=O)c2ccco2)c2ccccc21	-24	i	1	-43	73*	i
NNS(=O)(=O)c1ccc(N2CCCC2=O)c([N+](=O)[O-])c1	-25	i	6	28	-12	x
O=C(CN(Cc1cccs1)C(=O)CNS(=O)(=O)c1ccc(Cl)cc1)NCc1ccco1	-20	i	3	-13	24	x
CCCC/C(=N\NC(=O)c1ccc(Br)o1)c1ccccc1	-25	i	18	8	55	i
O=C(Cn1c(SCC(=O)N2CCc3ccccc32)nc2ccccc21)NC1CCCC1	-23	i	10	x	-10	x
COc1ccc(NS(=O)(=O)c2ccc(N3CCOCC3)c(NC(=O)c3ccccc3Cl)c2)cc1	1	i	10	-4	20	x
O=C(O)c1cccc(NS(=O)(=O)c2ccc3c4c(cccc24)C(=O)N3)c1	x	x	14	x	-10	x
Cc1cccc(C)c1OCc1nnc(SCC(=O)Nc2nccs2)n1-c1ccccc1	-22	i	-2	-1	51	i
CSC1=NCCN1CCOc1ccccc1	-29	i	4	-1	0	x
C/C(=C\c1ccc(C(=O)O)cc1)c1ccc2c(c1)C(C)(C)CCC2(C)C	x	x	18	x	53	+
CC1(C)C(N(O)C(=O)Nc2ccc(Cl)cc2)N(c2ccc(Cl)cc2)C(=O)N1CC(=O)NN (centres undefined)	-31	i	-2	11	-1	x
C[C@@H]1CCCN(C[C@@H](O)CN2CCCc3ccccc32)C1	x	x	8	x	-1	x
COc1ccc(C2=Nn3c(nnc3-c3ccccc3)SC2)cc1OC	-11	i	2	-24	70*	i
NC(=O)N[C@H](CC(=O)O)C(=O)O	x	x	12	x	-24	x
COc1ccc(C(C)=O)c(OC(=O)c2ccc(OC)c(OC)c2)c1	-14	i	5	2	16	x
CCn1c2ccccc2c2cc(/C=N/n3c(C)nnc3C)ccc21	-13	i	8	x	94*	+
CCCc1cc(C(=O)OC)c(NC(=O)c2cc(C)on2)s1	-18	i	6	x	58	+
c1ccc(Oc2nc3ccccc3n3cccc23)cc1	-24	i	5	x	65*	i
Cc1nc2c(n1O)CCC/C2=N\O	-33	i	6	x	24	x
O=C(CSc1nnc2ccccn12)Nc1ncc(Cl)cc1Cl	-19	i	8	x	-3	x
SMILES	Furin inhibitor	HSV replic up	EP2 antag	Pf gamet viab	EP2 mod	EP2 cAMP induct
N=C(N)c1ccc(Cl)cc1	-22	i	9	9	20	x
Cc1cc(NC(=O)c2cc(-c3ccncc3)nc3c(C)cccc23)no1	-13	i	12	0	65*	i
NC(N)=Nc1nc(CSCC/C(N)=N/S(N)(=O)=O)cs1	-10	i	12	x	10	i
CCOP(=O)(OCC)c1nc(-c2ccccc2)oc1NCc1ccccc1	-17	i	4	-8	81*	+
CC(=O)c1ccc(-n2c(C)ccc2-c2ccccc2)cc1	-11	i	4	x	90*	+
O=c1c(C=NCc2ccccc2)c(NCc2ccccc2)nc2ccccn12	-15	i	5	-14	80*	+
O=C(CSc1nc(Cc2ccccc2)nc2ccccc12)c1ccc2c(c1)OCCO2	-20	i	5	x	66*	+
Cc1nnc2sc(SCc3ccc(Br)cc3)nn2c1=O	-22	i	3	x	-7	x
O=C(CCCOc1ccccc1)Nc1nnc(C2CCCO2)s1 (centres undefined)	-8	i	10	x	-2	x
Cn1c(=O)c2c(SC3CCCC3)nc(C3CC3)nc2n(C)c1=O	-16	i	11	x	79*	+
Cc1c(Cl)cccc1NC(=O)c1nc(C)n(-c2cc(OC(C)C)c(Cl)cc2Cl)n1	0	i	5	6	4	x
O=C(COC(=O)CCCN1C(=O)c2cccc3cccc(c23)C1=O)Nc1cccc(Br)c1	-5	i	3	15	15	x
CCN1C(=O)[C@H]2[C@@H](c3ccc(-c4ccc(F)cc4)c(OC)c3)N3CCCC[C@@]3(C(=O)OC)[C@H]2C1=O	x	x	x	23	x	x
Cc1cc(C)c(S(=O)(=O)c2ccccc2)c(OC(=O)c2cc(F)c(F)cc2Cl)n1	-17	i	28	-15	73*	i
N#CCCSc1nc(N2CCOCC2)c2c(c1C#N)CCCC2	-6	i	8	x	27	x
COc1ccc(-n2c(=S)[nH]c3c(oc4ccccc43)c2=O)cc1	-13	i	12	-27	68*	i
O=c1c2ccccc2c(-c2ccccc2)nn1-c1ccc(Cl)c(Cl)c1	-11	i	7	19	70*	i
COC(=O)c1ccc(C(=O)OC)c(NC(=O)CN2CCC(C)CC2)c1	-23	i	5	-4	27	x
CCCCn1c(-c2csc3c2CCCC3)n[nH]c1=S	-16	i	2	x	55	i
CCc1ccccc1NC(=O)/C(=C/c1ccco1)c1ccccc1	-11	i	5	-31	68*	+
COc1ccc(-c2nn(C)c3sc(C(=O)NCc4ccco4)cc23)cc1OC	-25	i	12	x	4	x
c1csc(-c2nn3c(Cn4cnc5ccccc54)nnc3s2)c1	-11	i	17	x	6	x
O=c1nc(-c2ccccc2)cc(-c2ccccc2)[nH]1	-17	i	10	4	65*	i
c1ccc2c(-c3nc(C4CCCCC4)no3)cc(-c3ccncc3)nc2c1	-14	i	5	x	67*	+
COc1ccc(C2=Nn3c(nnc3C3CCCCC3)SC2)cc1OC	-9	i	5	2	77*	+
Cc1ccc(/C=N/NC(=O)NC2CCCCC2)o1	-31	i	13	x	2	x
Cc1cccc(-n2c(-c3ccco3)nn(CC(=O)N3CCC(C)CC3)c2=O)n1	x	x	x	x	8	x
CC(NC(c1ccccc1)c1ccccc1)C(=O)N1CCCc2ccccc21 (centres undefined)	-16	i	8	x	66*	i

Assay outcomes (PubChem BioAssay)
